The panel holds about 83,000 compounds, 20% with a hit somewhere; the sample as a whole holds those more often.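 96-well plates, one dose, 48 hours. Percent growth reported; active if below 10.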 Unmarked numbers belong to inactive results. The source made the active and inactive calls.
What follows are molecules tested on CCRF-CEM leukemia (assay: NCI-60 one-dose screen, 48 h (100 = growth as untreated, 0 = no growth, -100 = all killed)). Conditions: 10 µM unless noted.

Row | SMILES | growth
1 | O=S(=O)(Oc1ccc(-c2cn3ccsc3n2)cc1)c1cccc(C(F)(F)F)c1 | 100%
2 | C#CCOc1cccc(/C(N)=N/C(N)=N/c2nc3ccccc3s2)c1 | 76.5%
3 | CCOC(=O)c1c(NC(=O)c2ccc(C(F)(F)F)cc2)sc2c(CN3CCN(C)CC3)c(O)ccc12 | -24.6% (active)
4 | Cc1ccc(NC(=O)Nc2nc3ccc([N+](=O)[O-])cc3s2)cc1 | 14.2%
5 | CCOC(=O)c1c(NCC(=O)Nc2cccc([N+](=O)[O-])c2)sc(C(C)=O)c1C | 4.89% (active)
6 | O=C(CCCCCCNC(=O)C(O)(O)C(F)(F)F)Nc1ccc(Br)cc1 | 23.9%
7 | Cc1ccccc1N1CCN(C2=C(Cl)C(=O)c3ncccc3C2=O)CC1 | 0.314% (active)
8 | O=C1[C@@H]2Cc3c([nH]c4ccccc34)[C@H](c3ccc(Br)cc3)N2C(=O)CN1C1CCN(Cc2c(Cl)cccc2Cl)CC1 | 88.8%
9 | Cc1ccc(CSC2=C(Cl)CN(c3ccc(Cl)cc3)C2=O)cc1 | 106%
10 | COC(=O)CCCNCCCn1ccc2cc(NCc3cccc(-c4ccccc4)c3C)ccc21 | 33.8%
11 | C#CCOc1ccccc1/C=N/Nc1nc(-c2ccc(Cl)cc2)cs1 | 96.6%
12 | CC(=O)c1c([Si](C)(C)C)c2cc(C#N)ccn2c1C(=O)c1ccc(Br)cc1 | 91.8%
13 | O=C(COc1ccc(/C=C2\C(=O)Nc3ccc(F)cc32)cc1)Nc1ccccc1 | 96.9%
14 | COc1ccc(CC(C)=C(c2ccc(OCCN3CCCC3)cc2)c2ccc(OCCN3CCCC3)cc2)cc1 | -40.8% (active)

From PubChem BioAssay (NCI)
